This is part of a sample that, as a whole, favours compounds with a hit. Of some 79,000 tested, about 15% had one in any assay. Rule as the data show it: active = growth inhibition above about 70%; inactive = the rest.
Tests used:
[1] = NCI Yeast Anticancer Drug Screen. Data for the rad50 strain (AID 155);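 also: 0% = growth of vehicle-only cultures of the same strain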; conditions: S. cerevisiae rad50 strain growth inhibition; at 50.0 µM; active compounds read high
Procedure, shortened: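 Vehicle-treated cultures provide the reference for the growth inhibition reported for compound-exposed, repair-deficient yeast.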

[2] = NCI Yeast Anticancer Drug Screen. Data for the mec2-1 strain (AID 157); conditions: S. cerevisiae mec2-1 strain, at 50.0 µM, active compounds read high
Procedure, shortened: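 Readout is yeast growth inhibition, normalised to vehicle-treated controls, in the mec2-1 strain exposed to compound.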

[3] = NCI Yeast Anticancer Drug Screen. Data for the sgs1 mgt1 strain (AID 161);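 also: 0% = growth of cultures given vehicle only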; conditions: S. cerevisiae sgs1 mgt1 strain, at 50.0 µM, active compounds read high
Procedure, shortened: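 Growth of a repair-deficient yeast mutant was monitored after compound treatment and expressed as inhibition relative to vehicle-treated cultures.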

[4] = NCI Yeast Anticancer Drug Screen. Data for the cln2 rad14 strain (AID 165);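 also: 0% = growth equal to vehicle treated cultures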; conditions: S. cerevisiae cln2 rad14 strain, at 50.0 µM, active compounds read high
Procedure, shortened: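 Relative to vehicle controls, growth inhibition of compound-treated cln2 rad14 yeast was recorded.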

[5] = NCI Yeast Anticancer Drug Screen. Data for the bub3 strain (AID 167); conditions: S. cerevisiae bub3 mutant strain, at 50.0 µM, active compounds read high
Procedure, shortened: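 Mutant yeast screening strain plus compound; vehicle-treated cultures serve as the 0% inhibition reference.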

[6] = NCI Yeast Anticancer Drug Screen. Data for the mlh1 rad18 strain (AID 175); conditions: S. cerevisiae mlh1 rad18 strain growth inhibition; at 50.0 µM; active compounds read high
Procedure, shortened: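 Test agents were incubated with a yeast strain of defined genotype (DNA damage repair defect). Inhibition of growth was derived by comparison with vehicle-exposed cultures.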

Measured: growth inhibition

OCC1OC(n2ccc3c2ncn2ncnc32)C(O)C1O (configuration not stated)
inactive: [1] -20.7% | [2] 3.45% | [3] -10.4% | [4] -15.3% | [5] -37.6% | [6] -47.8%

OCC(O)COc1ccc(Cl)cc1Cl (configuration not stated)
inactive: [1] 22.2% | [2] 6.25% | [3] 25.8% | [4] 8.85% | [5] 10.1% | [6] 16.8%

N=C(N)c1nn(C2OC(CO)C(O)C2O)c2nc[nH]c(=O)c12 (configuration not stated)
inactive: [1] 0.75% | [2] -9.5% | [3] 10.2% | [4] 17.6% | [5] 5.7% | [6] 27.1%

COc1nc(Nc2cccc(C(F)(F)F)c2)nc(OC)n1
inactive: [1] 8.5% | [2] -8% | [3] 15.4% | [4] 7.9% | [5] 23.2% | [6] 6.25%

C=CC1=NC(C)(C)CC(C)O1 (configuration not stated)
inactive: [1] 8% | [2] -15.2% | [3] 9.75% | [4] 25.4% | [5] 11.5% | [6] 9.75%

O=C(NCCc1ccccc1)/C(=C\c1ccc(Cl)cc1Cl)NC(=O)c1ccccc1
inactive: [1] 1.65% | [2] -6.15% | [3] 1.85% | [4] -5.95% | [5] 4.35% | [6] 13.9%

CCc1ccccc1C(=O)N(CC)CC
inactive: [1] -14.8% | [2] 18.4% | [3] 16.6% | [4] 32% | [5] -16.1% | [6] -6.65%

COc1cc(C(=O)NC(=S)NCc2ccncc2)cc(OC)c1OC
inactive: [1] 9.6% | [2] 4.75% | [3] -4.65% | [4] -11.2% | [5] 34.2% | [6] 19.7%

OCc1cccnc1
inactive: [1] -6.3% | [2] -36.9% | [3] 15.3% | [4] 9.55% | [5] -18.5% | [6] 5.75%

O=C(CCCl)OCCOc1ccccc1
inactive: [1] -9.85% | [2] 4.3% | [3] -15.1% | [4] 21.9% | [5] -18.5% | [6] 6.55%

COc1cc(-c2ccc(NC(=O)CC(C)=O)c(OC)c2)ccc1NC(=O)CC(C)=O
inactive: [1] -17.8% | [2] -26.6% | [3] -3.35% | [4] -5.3% | [5] 5.95% | [6] -14%

CC1(C)C2CCC1(C)C1(C2)OCCS1 (configuration not stated)
inactive: [1] 24.8% | [2] -5.25% | [3] 1% | [4] 11.2% | [5] 1.05% | [6] -7.65%

CCCCCC#CC(=O)O
inactive: [1] -3.05% | [2] -3.95% | [3] -8.05% | [4] 17.9% | [5] -7.3% | [6] 19.4%

O=C(O)Cc1cccc2ccccc12
inactive: [1] 19.2% | [2] -7.55% | [3] 2.65% | [4] 0.05% | [5] -9.65% | [6] -0.55%

CCCOCc1cn[nH]n1
inactive: [1] -9.7% | [2] 5.25% | [3] 8.3% | [4] -8.85% | [5] -8.95% | [6] -2.35%

O=C(c1ccc(Cl)cc1)N1CCCCC1
inactive: [1] 1.05% | [2] 2.85% | [3] -17.6% | [4] -0.65% | [5] -7.15% | [6] -5.8%

C[C@H](CCC[C@H](C)OS(=O)(=O)c1ccccc1)OS(=O)(=O)c1ccccc1
inactive: [1] 9.3% | [2] -3.9% | [3] 5.85% | [4] 4.55% | [5] -8.15% | [6] -16.6%

CC1(C)OC2C(CO)OC(n3ccc(=O)[nH]c3=O)C2O1 (configuration not stated)
inactive: [1] 1.9% | [2] 0.9% | [3] -12.3% | [4] -7.3% | [5] 10.5% | [6] -4.35%

BrCc1cccc(C[P+](c2ccccc2)(c2ccccc2)c2ccccc2)c1
inactive: [1] 66% | [2] 41.9% | [3] 36.2% | [4] 28.2% | [5] 38.5% | [6] 41%

CC(=O)N=c1ccc2nc3c(cc(N)c4ccccc43)oc-2c1
inactive: [1] 25.4% | [2] 13.2% | [3] 27.6% | [4] 20.9% | [5] 40.5% | [6] 33.8%

CCC12OC(COc3ccccc3)CN1CCN2c1ccccc1 (configuration not stated)
inactive: [1] -12.2% | [2] -6.15% | [3] -10.7% | [4] 3.15% | [5] -15.1% | [6] -11.5%

C=CCC(O)C=C (configuration not stated)
inactive: [1] 10.3% | [2] -14.9% | [3] 5.4% | [4] -0.8% | [5] -5.35% | [6] 12.4%
